Test results reported in PubChem BioAssay (NCATS).
Records with an inconclusive call do not appear. A call without a number means that no potency is given here. Activity calls are given as the source filed them. Calls follow the shape of the dose curve; as a rule, active = well fitted curve in the direction sought with a large enough effect; inconclusive = small, poorly fitted or top-dose-only effect, or another doubt; inactive = no such curve, though single readings can be large; an effect the other way counts as inactive or inconclusive.

Experiments:
[1] = qHTS for inhibitors of adenylyl cyclases using a fission yeast platform: a pilot screen against the NCATS LOPAC library (AID 1347410)
Summary of the method: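 Read-out: fbp1-GFP fluorescence by laser scanning cytometry (488 nm laser), a gain of signal when AC/cAMP-PKA signalling is inhibited. Strain CHP2027 expressing AC9, GNAS and PDE4D2; compounds at up to 57 µM; 18 h, 30C.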

[2] = molecular target: Single-stranded DNA cytosine deaminase (Homo sapiens) (UniProt Q9GZX7); test: Validation qHTS assay for inhibitors of Activation Induced Cytidine Deaminase (AID): AID signal (AID 1347429)
Sequence of Single-stranded DNA cytosine deaminase (Homo sapiens) (Q9GZX7 whole entry, looked up): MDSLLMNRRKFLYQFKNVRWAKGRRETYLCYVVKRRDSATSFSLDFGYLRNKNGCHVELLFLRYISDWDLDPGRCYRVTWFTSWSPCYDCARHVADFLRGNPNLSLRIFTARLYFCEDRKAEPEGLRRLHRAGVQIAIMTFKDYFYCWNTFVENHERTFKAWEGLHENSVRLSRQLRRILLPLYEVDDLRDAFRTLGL
Summary of the method: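 Steps: dispense AID with UDG; pin-transfer compound up to 114 uM final; add DJC20/DJC23 substrate and hold 4 hr at room temperature; add NaOH, hold 30 min; read FRET signal (540/590 nm).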

[3] = Primary qHTS for inhibitors of La Crosse Virus (LACV) - induced cell death in SH-SY5Y cells (AID 1508616);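 also: top concentration of the series differs between compounds; higher means more rescue of cells from virus-induced death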
Summary of the method: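 SH-SY5Y, 6000 cells/well; cpd via pin tool in DMSO; LACV 0.01 MOI; 6 d 37C 5% CO2; ATPLite, 5 min RT; luminescence normalized to ±virus DMSO controls.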

[4] = molecular target: Calcium and integrin-binding protein 1 (Homo sapiens) (UniProt Q99828); test: Validation qHTS for Identification of Calcium Integrin Binding protein 1 (CIB1) Competitor (AID 1508618)
Sequence of Calcium and integrin-binding protein 1 (Homo sapiens) (Q99828 whole entry, looked up): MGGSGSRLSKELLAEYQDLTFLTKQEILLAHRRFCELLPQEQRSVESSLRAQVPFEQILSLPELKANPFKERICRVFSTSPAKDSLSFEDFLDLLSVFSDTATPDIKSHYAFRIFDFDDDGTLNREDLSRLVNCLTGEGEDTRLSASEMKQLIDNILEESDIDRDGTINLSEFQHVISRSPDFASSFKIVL
Summary of the method: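 In this qHTS validation, the LOPAC set (up to 114 uM) was tested for blocking CIB1 binding to a fluorescein-tagged alphaIIb peptide, with FP detection at 480/540 nm.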

[5] = Validation qHTS assay for inhibitors of Activation Induced Cytidine Deaminase (AID): UDG Counterscreen signal (AID 1347427)
Summary of the method: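 Fluorescence at 560 nm excitation, 665 nm emission reports UDG signal after 250 mM NaOH (2x) addition and 30 min. Enzymes (AID 1 uM, UDG 2 U/mL, at 4/3x) preincubated 10 min with compound, then 4 h with 4x 250 nM DJC20/DJC23 substrate at room temperature.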

[6] = molecular target: Calcium and integrin-binding protein 1 (Homo sapiens) (UniProt Q99828); test: Primary qHTS for Identification of Calcium Integrin Binding Protein 1 (CIB1) Competitor (AID 1508620);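 also: GST tagged CIB1 binding a fluorescein labelled alphaIIb integrin peptide tracer; top concentration of the series differs between compounds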
Summary of the method: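 Fluorescence polarization competition: CIB1-GST (1 uM final) preincubated with compound 15 min at room temperature, then FITC-labeled alphaIIb peptide (100 nM final) added for another 15 min. Polarization read at Ex 480/Em 540.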

C=CC(N)CCC(=O)O (configuration not stated)
outcome [1]: inactive | Potency [2]: inactive | Potency [3]: inactive | outcome [4]: inactive

O=C(CCCCCN1CCN(c2ccccc2-c2ccccc2)CC1)NC1CCCc2ccccc21 (configuration not stated)
outcome [1]: inactive | Potency [2]: inactive | Potency [3]: inactive

COc1cc(C(O)CO)ccc1OS(=O)(=O)O (configuration not stated)
outcome [1]: inactive | Potency [2]: inactive | Potency [3]: inactive | outcome [4]: inactive

NS(=O)(=O)C#Cc1ccccc1
outcome [1]: inactive | Potency [5]: inactive | Potency [2]: inactive | outcome [4]: inactive

CN1CCc2cc(NC(=O)Nc3cccnc3)ccc21
outcome [1]: inactive | Potency [2]: inactive | Potency [3]: inactive | outcome [4]: inactive

NCCSSCCN
outcome [1]: inactive | Potency [2]: inactive | Potency [3]: inactive | outcome [4]: inactive

Cc1ccc(O)c(N=Nc2ccccc2)n1
outcome [1]: inactive | Potency [2]: inactive | Potency [3]: inactive

COCCOc1cc2ncnc(Cl)c2cc1OCCOC
outcome [1]: inactive | outcome [4]: inactive

Brc1cc2c(cc1[C@H]1Nc3ccccc3[C@H]3C=CC[C@H]31)OCO2
outcome [1]: inactive | outcome [4]: inactive

COc1ccc(C(=O)/C(Cc2cc(OC)c(OC)c(OC)c2)=C(\C(=O)O)c2ccc3c(c2)OCO3)cc1
outcome [1]: inactive | outcome [4]: inactive

COc1ccc(-c2cc(=O)c3c(O)c(OC)c(OC)cc3o2)cc1O
outcome [1]: inactive | outcome [4]: inactive

CCCCN(CC)c1nc(C)nc2c1c(C)cn2-c1c(C)cc(C)cc1C
outcome [1]: inactive | outcome [4]: inactive | Potency [6]: inactive

CCNC(=O)[C@H]1O[C@@H](n2cnc3c(N)nc(NCCc4ccc(CCC(=O)O)cc4)nc32)[C@H](O)C1O (some centres not stated)
outcome [1]: inactive | outcome [4]: inactive

Cn1c(=O)c(-c2c(Cl)cccc2Cl)cc2cnc(Nc3ccc(N4CCOCC4)cc3)nc21
outcome [1]: inactive | outcome [4]: inactive

CCN(CC)CCCCNc1ncc2cc(-c3c(Cl)cccc3Cl)c(NC(=O)NC(C)(C)C)nc2n1
outcome [1]: inactive | outcome [4]: inactive | Potency [6]: inactive

COc1ccc(/C=C2\COc3ccc(C)cc3C2=O)cc1O
outcome [1]: inactive | outcome [4]: inactive

CCCC(CCC)C(=O)OC1CC2CCC(C1)[N+]2(C)C (configuration not stated)
outcome [1]: inactive | outcome [4]: inactive

CN(CCCOc1ccc(Cc2ccccc2)cc1)CCC(=O)O
outcome [1]: inactive | outcome [4]: inactive | Potency [6]: inactive

CC(C)c1cccc(C(C)C)c1N1C(=O)c2ccc(O)cc2C1=O
outcome [1]: inactive | outcome [4]: inactive

O=C(CCc1ccncc1)NNC(=O)N1Cc2ccccc2Oc2ccc(Cl)cc21
outcome [1]: inactive | outcome [4]: inactive

CO[C@H]1O[C@@H]2O[C@]3(C)CC[C@@H]4[C@@H](C)CC[C@H]([C@H]1C)[C@]24OO3
outcome [1]: inactive | outcome [4]: inactive
